# Sampled rows, rich in hits. Any-hit rate of the full collection: about 4.9%.
# dFosB act: activators of delta FosB homodimer, primary screen, biochemical, fluorescence polarization, TAMRA-CDK5 oligo, single point; activation, % at 25 µM; AID 493131, 2011; actives 0.99% (n = 340,000); purified delta FosB; percent of positive-control signal above neutral wells;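 active = mean activation above about 17%, with every replicate also reaching it, limit read from the data, passing the limit was not always enough; inconclusive = only one of the two conditions met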
# HSP90 refold inh: HSP90 inhibitors, primary screen, cell lysate, luminescence | Heat shock protein HSP 90 (rabbit reticulocyte lysate; luciferase refolding) | Rabbit reticulocyte lysate, luciferase refolding luminescence, 3 h | inhibition, % at 5.6 µM | actives 0.91% (n = 290,000) | AID 1789, 2009;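 active = inhibition above the screen-wide mean plus 3 SD, computed separately per campaign, cut at about 16% in these data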;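 also: 0% = DMSO wells and 100% = 60 µM geldanamycin wells; inhibitors lower the luminescence because luciferase stays unfolded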
# Platelet DG rel: inhibitors of platelet dense granule secretion, primary screen, cell-based, MLPCN, human platelets; human platelet-rich plasma, SFLLRN dense granule ATP release, luminescence; inhibition, %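 (compounds screened at 7.5 µM in platelet-rich plasma)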; actives 0.22% (n = 300,000); AID 1663, 2009;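 active = mean replicate score, as percent of positive control, at or above 50; inconclusive = mean below 50 but at least one replicate at or above 50; inactive = mean and every replicate below 50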
# MPTP block: mitochondrial permeability transition pore inhibitors, primary screen, biochemical, isolated mouse mitochondria, absorbance; Ca2+ swelling absorbance, 30 min; actives 1.4% (n = 360,000); inhibition, % at 10 µM; AID 602449, 2012;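 active = inhibition of 50% or more, scaled per plate between neutral and stimulator controls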;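 also: 0% = DMSO wells given calcium and 100% = 1 mM EGTA wells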
# HSF1 activator: HSF-1 activators, primary screen, NIH3T3-HGL cells, MG132 stress, luminescence, single point | NIH3T3-HGL HSF-1 luciferase reporter, 8 h; 100% = twice DMSO control signal | activation, % at 9 µM | actives 1.7% (n = 300,000);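 active = mean replicate activation of at least 50% with a set share of replicates each reaching 50%; inconclusive = only one of those two conditions met; inactive = mean below 50% and too few replicates reaching it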;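 also: 0% = median of the neutral control wells and 100% = twice that signal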
# HSF1 inhib: HSF1 inhibitors in luciferase reporter cells, primary screen, cell-based, NIH3T3, luminescence | NIH3T3-HGL HSE-luciferase, MG132-induced, luminescence 8 h; hits give low values | activity change, negative = inhibition, % at 7.5 µM (by protocol) | actives 0.77% (n = 300,000);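 active = more than half of replicate wells show activity change below -50%, luminescence cut by over half; inconclusive = some wells, but at most half, below -50%; inactive = no replicate well below -50%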;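 also: luciferase reports HSF-1 transcriptional activity via heat shock element; 0% = median of DMSO wells and -100% = zero luminescence signal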
# HSP90 confirm: HSP90 inhibitors, confirmation, cell lysate, luminescence. AID 1846, 2009. actives 64% (n = 2,300). shares compounds with HSP90 refold inh. inhibition, % at 5.9 µM. rabbit reticulocyte lysate, luciferase refolding luminescence, 3 h; in the data active = inhibition above about 18%;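 also: 0% = vehicle wells and 100% = reference inhibitor wells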
# luciferase ctr: firefly luciferase inhibitors, HSP90 counter-screen, confirmation, artefact control for HSP90 inhibitor project, biochemical, luminescence, triplicate; shares compounds with HSP90 refold inh; purified native firefly luciferase; inhibition, % at 5.9 µM; actives 48% (n = 2,300);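 active = inhibition above the mean inhibition of all tested sample wells plus 3 SD, cut at about 10% in these data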;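 also: 0% = DMSO with luciferase and 100% = wells lacking luciferase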
# Target sequence (P08659 whole entry, looked up): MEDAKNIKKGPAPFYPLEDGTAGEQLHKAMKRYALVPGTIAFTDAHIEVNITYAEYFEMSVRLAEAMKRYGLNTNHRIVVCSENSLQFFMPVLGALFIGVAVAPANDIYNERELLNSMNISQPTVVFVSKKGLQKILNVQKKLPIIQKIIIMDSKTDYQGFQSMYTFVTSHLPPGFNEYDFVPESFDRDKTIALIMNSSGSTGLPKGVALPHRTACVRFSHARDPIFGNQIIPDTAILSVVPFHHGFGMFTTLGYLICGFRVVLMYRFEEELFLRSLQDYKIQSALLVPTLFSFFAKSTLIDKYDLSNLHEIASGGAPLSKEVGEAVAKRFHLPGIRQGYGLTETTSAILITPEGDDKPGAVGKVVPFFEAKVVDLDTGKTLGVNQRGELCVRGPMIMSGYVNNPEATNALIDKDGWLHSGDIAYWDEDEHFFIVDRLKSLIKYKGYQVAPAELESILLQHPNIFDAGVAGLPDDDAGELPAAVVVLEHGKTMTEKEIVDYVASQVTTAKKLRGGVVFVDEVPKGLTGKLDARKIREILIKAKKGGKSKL
# The depositor's hits bear a star; ? = inconclusive; . = not tested or not shown.
SMILES,dFosB act,HSP90 refold inh,Platelet DG rel,MPTP block,HSF1 activator,HSF1 inhib,HSP90 confirm,luciferase ctr
Cc1cccc(NC(=O)CSc2nnc(Cn3nnc(-c4ccccc4)n3)n2-c2ccccc2)c1,1.4,21.1*,2.8,4.0,8.4,13.2,5.1,-9.6
COc1ccc(CN(C)CC(O)COc2ccc(C(=O)c3ccccc3)cc2)c(OC)c1OC (stereo not drawn),-20.2,0.1,-7.8,1.0,-16.0,-1.2,.,.
COc1ccc2cc(C(=O)N/N=C/c3sc4ccccc4c3O)ccc2c1,-1.6,17.5*,-1.1,21.6,5.7,-7.8,0.0,-9.8
CC(=O)N1CCN(c2cc(N3CCCC3)c(F)cc2[N+](=O)[O-])CC1,-5.4,1.4,-4.7,0.0,-10.2,-3.9,.,.
CCCCCC(=O)NC(NC(=S)N1CCOCC1)C(Cl)(Cl)Cl (stereo not drawn),2.8,1.5,-6.1,2.7,-3.0,-8.3,.,.
CCCCC(=O)Nc1nc2ccc(C(=O)OC)cc2s1,-11.3,41.2*,3.9,2.7,17.8,11.1,58.6*,-16.5
CCCCOc1ccc(-c2ncc(C(=O)O)c(C)n2)cc1,0.5,38.0*,-14.6,-0.4,-30.3,-15.5,63.1*,18.1*
C[C@@]12C(=O)Nc3ccc(Cl)cc3C(=O)N1[C@H]1c3cc(Cl)ccc3OC[C@@H]1[C@@H]2c1ccccc1,2.9,.,.,-0.1,.,.,.,.
CC(C)(C)c1ccc(C(=O)Nc2cccc3c(=O)[nH][nH]c(=O)c23)cc1,-4.2,46.6*,11.1,-0.1,-60.9,-61.4*,62.5*,20.8*
CC(C)c1ccc(-c2nc3ccccc3s2)cc1,-9.1,83.5*,41.0,1.3,-92.5,-90.7*,97.6*,94.1*
COc1cc(NC(=O)CSc2c3c(nc4ccccc24)CCC3)cc(OC)c1OC,-2.4,0.3,10.8,0.5,34.6,31.3,.,.
O=C(OCC(=O)N1CCC(Cc2ccccc2)CC1)c1ccc(O)cc1,.,.,.,-0.8,.,.,.,.
COc1ccc(Cl)cc1NC(=O)CN(C)CC(=O)NCc1ccc(F)cc1,-13.2,.,.,-2.9,.,.,.,.
COc1ccccc1C(CNC(=O)c1cccc(S(=O)(=O)NCc2ccccc2)c1)N(C)C (stereo not drawn),0.6,.,-0.7,1.1,8.4,0.5,.,.
CCCCN1C(C)=CC(=C2C(=O)c3ccccc3C2=O)C=C1C,-2.7,17.2*,11.4,0.0,-17.7,-1.5,43.2*,30.9*
Cc1noc(C)c1COc1ccc(C(=O)N2CCCC(C(F)(F)F)C2)cc1 (stereo not drawn),-5.0,0.9,1.7,-0.9,-10.6,-6.9,.,.
CC(C)C(=O)Nc1nc2cc3c(cc2s1)OCCO3,-7.6,28.3*,3.5,0.4,-2.6,17.8,39.7*,34.0*
COc1ccc(NC(=O)CN(C)C(=O)c2cnc(Cl)c(Cl)c2)cc1,-1.5,0.2,3.9,-3.0,-2.0,-4.0,.,.
Clc1ccc(-c2noc(/C=C/c3ccccc3)n2)cc1,-1.6,-2.6,-6.9,-1.6,39.2,20.7,.,.
O=C(COC(=O)COc1cccc(C(F)(F)F)c1)NC(=O)NC1CCCCC1,-8.9,.,5.2,0.1,5.1,3.4,.,.
Cn1c(=O)c2c(ncn2CC(=O)Nc2nc(-c3ccccc3Cl)cs2)n(C)c1=O,-0.8,-2.6,2.3,14.7,1.5,-0.2,.,.
CC(NS(=O)(=O)c1ccc(Br)s1)c1ccccc1 (stereo not drawn),1.6,3.6,2.9,-0.3,-6.6,4.8,.,.
Cc1nc(-c2ccc([N+](=O)[O-])cc2)sc1C(=O)O,-2.6,18.0*,11.5,-2.4,-2.7,5.9,17.9*,-17.9
Cc1cccc(OCc2nnc(SCC(=O)N3CCCC3)o2)c1,-0.5,2.5,-2.5,-1.9,-0.1,-2.6,.,.
CCCCCOC(=O)C1=C(C)NC(=O)NC1c1ccc2c(c1)OCO2 (stereo not drawn),-6.1,4.5,4.4,1.1,18.5,1.9,.,.
SMILES,dFosB act,HSP90 refold inh,Platelet DG rel,MPTP block,HSF1 activator,HSF1 inhib,HSP90 confirm,luciferase ctr
Cc1cc(O)ccc1Nc1nc(-c2sc(N)nc2C)cs1,-15.4,33.7*,2.0,0.7,.,.,-3.5,-9.0
CC(C(=O)O)c1ccc(N2Cc3ccccc3C2=O)cc1 (stereo not drawn),2.2,26.9*,6.6,2.2,22.8,7.9,35.5*,32.2*
O=c1c2c(nc3cc(-c4ccc(F)cc4)[nH]n13)CCCC2,3.5,18.4*,3.3,-2.8,-6.9,3.5,43.5*,28.8*
Nc1nc(-c2ccco2)c(-c2ccco2)s1,0.3,20.4*,-61.1,-1.6,11.2,9.9,-0.2,-3.2
Cc1ccnc(Nc2nc(-c3ccccc3)cs2)c1,-13.0,1.8,-1.2,1.2,42.2,36.9,.,.
CN(C)C(=O)NC(NC(=S)Nc1ccccc1)C(Cl)(Cl)Cl (stereo not drawn),-4.4,-0.4,5.3,-1.0,28.7,17.2,.,.
COc1ccc(-c2nc3ccccc3s2)cc1O,5.1,37.7*,.,3.0,43.0,18.8,77.7*,71.7*
COc1ccc(C)cc1NC(=O)CSc1nnc(COc2ccccc2)n1Cc1ccco1,-13.1,2.7,-1.0,4.5,-1.0,2.5,.,.
Cc1ccc(/C(N)=N/OC(=O)c2ccc(F)cc2)cc1,-0.4,-2.5,12.8,-0.3,?,23.4,.,.
CCOc1ccc(N=C(NN)c2ccc3ccccc3n2)cc1,-30.0,27.9*,0.6,0.5,-83.6,-81.6*,12.4,-4.1
O=C(NS(=O)(=O)Nc1ccc(Cl)cc1)c1c[nH]c2ccccc12,-1.9,-2.7,9.1,-0.7,13.4,0.5,.,.
O=C(CN(c1ccccc1)S(=O)(=O)c1ccccc1)N/N=C/c1ccco1,-5.2,-1.3,18.8,3.4,1.8,-6.3,.,.
COc1cccc(-c2nc3ccccc3s2)c1O,6.7,17.2*,6.9,0.1,90.4*,39.3,38.4*,32.0*
O=C(Cc1ccccc1)N/N=C/c1cc(Br)cs1,-5.2,1.8,-8.4,0.5,45.8,25.4,.,.
COc1ccc(-c2nc(C#N)c(N3CCCCCC3)o2)cc1,-6.5,3.2,4.3,0.1,-2.1,1.0,.,.
CC(C)C(O)(CC#CCN1CCCC1)c1ccccc1 (stereo not drawn),-4.2,58.8*,-3.3,-0.8,22.2,8.5,-4.7,-6.0
COC(=O)c1ccc(NC(=O)c2ccc3nsnc3c2)cc1,-1.5,68.5*,-7.6,0.0,23.3,10.1,-14.6,-27.3
CC(Oc1ccccc1)C(=O)Nc1ccc(S(=O)(=O)Nc2nccs2)cc1 (stereo not drawn),-6.1,40.5*,-0.3,0.0,-9.4,-4.0,-11.4,-7.3
Cc1ccn2cc(-c3cnoc3C)nc2c1,2.0,5.4,2.4,-1.8,16.4,2.0,.,.

# From PubChem BioAssay
